Results from PubChem BioAssay.
The source made the active and inactive calls.

Legend:
[1] = system: Plasmodium falciparum Sir2 (PF13_0152, Sir2A); test: Plasmodium falciparum Sir2A binding compounds – biochemical, small-molecule microarray, 635 nm fluorescence, primary screen (AID 1098); conditions: fluorescence 635 nm, higher = more signal;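 also: score merges spot fluorescence intensity with its signal-to-noise ratio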
[2] = probe aDKK1 binding to arrayed compounds – biochemical, biotinylated probe, 635/667 nm fluorescence, primary screen (AID 1099); conditions: small-molecule microarray, higher = more signal;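 also: score merges 667nm spot fluorescence with signal to noise across triplicate slides; reference of the scale not given here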
[3] = probe aCHRDL2 binding to arrayed compounds – biochemical, biotinylated probe, 635/667 nm fluorescence, primary screen (AID 1100); conditions: small-molecule microarray, higher = more signal
[4] = change in splice reporter luminescence, either direction, cell-based, HEK293, spliceosome inhibition project, primary screen (AID 1101); conditions: HEK293 splicing luciferase reporter, 24 h, higher = more signal, called active from +8 up or from −8 down;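 also: HEK293 cells carrying a splicing-competent luciferase reporter gene; test concentration not given here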
[5] = target: Fibroblast growth factor 10 (Homo sapiens) (UniProt O15520); test: compounds binding fibroblast growth factor 10 – biochemical, small-molecule microarray, 635 nm fluorescence, primary screen (AID 1102); conditions: FGF10 binding, fluorescence 635 nm, higher = more signal
[6] = system: glycogen synthase kinase-3 (GSK3A per assay name; protocol says GSK3B); test: compounds binding glycogen synthase kinase-3 – biochemical, small-molecule microarray, 635 nm fluorescence, GSK3A, primary screen (AID 1103); conditions: fluorescence 635 nm, higher = more signal; also: the record names both GSK3A and GSK3B
[7] = target: Epidermal growth factor receptor (Homo sapiens) (UniProt P00533); test: compounds binding epidermal growth factor receptor – biochemical, small-molecule microarray, 635 nm fluorescence, primary screen (AID 1104); conditions: EGFR binding, higher = more signal;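 also: score merges 667 nm emission intensity with spot signal to noise over triplicate slides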
[8] = target: Follistatin-related protein 3 (Homo sapiens) (UniProt O95633); test: compounds binding follistatin-related protein 3 – biochemical, small-molecule microarray, 635 nm fluorescence, primary screen (AID 1105); conditions: FSTL3 binding, higher = more signal;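 also: score merges emission near 667 nm and signal to noise per printed spot across three slides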
[9] = target: Dickkopf-related protein 1 (Homo sapiens) (UniProt O94907); test: small molecules binding DKK1 protein – biochemical, small-molecule microarray, 635 nm fluorescence scan, primary screen (AID 1106); conditions: higher = more signal;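 also: score merges emission near 667 nm with signal to noise over three replicate slides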
[10] = system: Inhibin beta A chain (activin A); test: small molecules binding activin A – biochemical, small-molecule microarray, 635 nm fluorescence scan, primary screen (AID 1107); conditions: INHBA, higher = more signal;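 also: mouse activin A protein probed at 4.33 µg/mL on printed slides; score merges bound-protein fluorescence near 667 nm with spot signal-to-noise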

Sequence of Dickkopf-related protein 1 (Homo sapiens) (O94907 whole entry, looked up): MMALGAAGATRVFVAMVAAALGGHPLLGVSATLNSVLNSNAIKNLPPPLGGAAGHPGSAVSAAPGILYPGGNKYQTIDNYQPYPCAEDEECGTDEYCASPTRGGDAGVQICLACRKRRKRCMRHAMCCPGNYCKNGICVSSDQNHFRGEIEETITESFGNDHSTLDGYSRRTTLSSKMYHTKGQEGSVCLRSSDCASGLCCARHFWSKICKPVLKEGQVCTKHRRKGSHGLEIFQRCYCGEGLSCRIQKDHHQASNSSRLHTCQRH
Sequence of Epidermal growth factor receptor (Homo sapiens) (P00533 whole entry, looked up): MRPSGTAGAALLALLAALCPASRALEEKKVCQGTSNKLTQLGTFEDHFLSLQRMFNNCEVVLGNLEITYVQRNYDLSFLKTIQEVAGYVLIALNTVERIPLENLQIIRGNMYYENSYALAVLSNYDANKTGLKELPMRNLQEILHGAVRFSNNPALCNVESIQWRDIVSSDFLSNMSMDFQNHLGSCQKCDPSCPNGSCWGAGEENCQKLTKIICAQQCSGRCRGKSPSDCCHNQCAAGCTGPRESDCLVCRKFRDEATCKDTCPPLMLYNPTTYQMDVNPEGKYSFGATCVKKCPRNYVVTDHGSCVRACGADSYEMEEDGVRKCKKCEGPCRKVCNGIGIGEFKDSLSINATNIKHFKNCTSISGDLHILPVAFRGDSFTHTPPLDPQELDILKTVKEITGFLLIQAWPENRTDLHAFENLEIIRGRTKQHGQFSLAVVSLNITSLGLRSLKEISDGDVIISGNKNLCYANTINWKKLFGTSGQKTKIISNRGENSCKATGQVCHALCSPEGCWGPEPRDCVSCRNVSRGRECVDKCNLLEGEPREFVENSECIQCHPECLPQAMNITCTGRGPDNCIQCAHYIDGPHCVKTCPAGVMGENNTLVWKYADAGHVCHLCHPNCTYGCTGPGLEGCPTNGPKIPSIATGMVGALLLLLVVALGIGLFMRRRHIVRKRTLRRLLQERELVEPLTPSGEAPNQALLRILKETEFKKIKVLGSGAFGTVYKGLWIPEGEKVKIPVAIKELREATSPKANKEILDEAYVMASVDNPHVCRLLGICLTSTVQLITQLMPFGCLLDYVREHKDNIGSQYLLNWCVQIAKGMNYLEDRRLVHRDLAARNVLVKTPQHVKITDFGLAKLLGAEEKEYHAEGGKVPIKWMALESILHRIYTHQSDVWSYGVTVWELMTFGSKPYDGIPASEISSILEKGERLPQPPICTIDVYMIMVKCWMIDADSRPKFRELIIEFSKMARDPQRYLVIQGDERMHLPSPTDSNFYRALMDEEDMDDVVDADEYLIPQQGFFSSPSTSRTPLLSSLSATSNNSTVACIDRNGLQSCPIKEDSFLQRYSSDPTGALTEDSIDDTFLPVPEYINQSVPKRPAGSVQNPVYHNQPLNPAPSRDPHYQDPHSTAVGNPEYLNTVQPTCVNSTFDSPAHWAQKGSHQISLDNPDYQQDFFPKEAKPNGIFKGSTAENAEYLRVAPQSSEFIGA
Sequence of Fibroblast growth factor 10 (Homo sapiens) (O15520 whole entry, looked up): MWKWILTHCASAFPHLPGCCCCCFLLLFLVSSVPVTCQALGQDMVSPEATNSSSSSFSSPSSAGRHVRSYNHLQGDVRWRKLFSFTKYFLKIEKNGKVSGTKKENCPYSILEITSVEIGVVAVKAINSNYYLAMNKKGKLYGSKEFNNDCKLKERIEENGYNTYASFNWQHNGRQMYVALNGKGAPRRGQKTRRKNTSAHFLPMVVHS
Sequence of Follistatin-related protein 3 (Homo sapiens) (O95633 whole entry, looked up): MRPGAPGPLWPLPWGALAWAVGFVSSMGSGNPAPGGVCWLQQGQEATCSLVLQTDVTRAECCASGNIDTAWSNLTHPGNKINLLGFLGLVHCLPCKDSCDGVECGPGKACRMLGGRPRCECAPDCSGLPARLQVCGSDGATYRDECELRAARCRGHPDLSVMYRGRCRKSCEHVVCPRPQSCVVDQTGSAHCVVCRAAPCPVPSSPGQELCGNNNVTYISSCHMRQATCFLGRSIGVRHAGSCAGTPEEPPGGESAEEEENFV

Row | SMILES | composite z-score [1] | composite z-score [2] | composite z-score [3] | z-score [4] | composite z-score [5] | composite z-score [6] | composite z-score [7] | composite z-score [8] | composite z-score [9] | composite z-score [10]
1 | C=CCN(Cc1ccccc1)C(=O)C(c1cccs1)N(CCOCCO)C(=O)/C=C\C(=O)O (stereo not given) | 0.342 | 0.179 | 0.251 | -1.62 (inactive) | -2.23 | -0.869 | -2.04 | -1.27 | -2.6 | -2.43
2 | C[N+](C)(C)CCCC[C@@H]1NC(=O)[C@@H]2C[C@H](C(=O)NCCCCCN)[C@H](c3cccc(OCCO)c3)N2C1=O | 1.07 | 0.0277 | 0.356 | -0.657 (inactive) | 1.12 | 1.3 | -0.167 | -0.144 | -0.17 | -0.68
3 | O=C1OCCC/C=C\[C@H]2OC34C=CCN(Cc5ccccc5)C(=O)[C@H]3N(CCCCCCO)C(=O)[C@@H]4C12 (stereo not given in full) | -0.0862 | 0.227 | 0.932 | -0.286 (inactive) | -0.942 | -0.457 | -1.69 | -1.27 | -1.69 | -0.546
4 | COCCOC(=O)N1C(=O)[C@@]2(c3cc(C#CCCO)ccc31)[C@H](c1ccc(OCCO)cc1)N1[C@H](c3ccccc3)[C@H](c3ccccc3)OC(=O)[C@H]1[C@@H]2C(=O)N1CCN(c2ncccn2)CC1 | 0.732 | -0.104 | 0.27 | 0.319 (inactive) | 1.03 | 1.31 | 0.629 | 1.39 | 0.783 | 0.845
5 | COc1ccc(C(O)C2C=CC3C(=O)NC(=O)C3N2Nc2ccccn2)cc1 (stereo not given) | 0.948 | 0.422 | 0.267 | 0.706 (inactive) | 0.257 | -0.0877 | 0.686 | 0.304 | 0.645 | 0.371
6 | CC(C)c1ccc(NN2C(C(O)C(c3ccccc3)c3ccccc3)C=CC3C(=O)N(c4ccccc4)C(=O)C32)cc1 (stereo not given) | 1.08 | 0.517 | 0.344 | 0.304 (inactive) | 1.31 | 1.26 | 0.438 | 1.06 | 0.238 | 0.203
7 | [N-]=[N+]=NCc1ccccc1C[C@]1(C(=O)O)N=C(c2ccc(OCCCO)cc2)O[C@H]1c1ccccc1N=[N+]=[N-] | 1.17 | 0.621 | 0.435 | -3.66 (inactive) | 1.12 | 1.16 | 0.386 | 0.737 | 0.0572 | 0.303
8 | COC(=O)[C@@]1(Cc2ccc(OC)cc2)[C@H]2c3cc(C(=O)N4CCCC4)n(Cc4ccc(OC)c(OC)c4)c3C[C@H]2CN1C(=O)c1ccccc1 | 1.04 | 1.56 | 0.9 | -1.81 (inactive) | 0.784 | 1.17 | 1.34 | 1.42 | 0.56 | 1.01
9 | C#CCNC(=O)[C@H](Cc1ccccc1)NC(=O)CCC(=O)O | -0.759 | -0.397 | -0.205 | -0.222 (inactive) | -0.688 | -1.14 | -0.659 | -1.22 | -0.447 | 0.735
10 | O=C1NC(=O)C2C1C=CC(C(O)Cc1ccccc1)N2Nc1ccc(Cl)cc1Cl (stereo not given) | 1.2 | 0.931 | 1.09 | 1.8 (inactive) | 0.175 | -0.0984 | -0.854 | 0.236 | -1.18 | 1.07
11 | COC(=O)c1c(CC[C@@H](CO)NC(=O)N[C@H](Cn2cc(Cc3ccccc3)nn2)C(C)C)oc(C(C)=O)c1C(=O)OC | 0.751 | -0.195 | -0.457 | -0.781 (inactive) | 1.16 | 0.544 | -0.172 | 0.678 | 0.857 | 0.509
12 | COC(=O)[C@@]1(Cc2ccc(OC)cc2)[C@H]2c3cc(C(=O)N4CCCC4)n(Cc4ccccc4)c3C[C@H]2CN1C(=O)c1ccccc1 | 0.93 | 2.64 | 1.31 | -1.16 (inactive) | 1.31 | 0.472 | 0.801 | 0.413 | -0.505 | 0.651
13 | C=CCNC(=O)[C@H]1[C@@H]2C(=O)O[C@@H](c3ccccc3)[C@@H](c3ccccc3)N2[C@@H](c2ccc(OCCO)cc2)[C@]12C(=O)Nc1ccc(C#CC3=CCCCC3)cc12 | 1.25 | -0.488 | 0.171 | -1.24 (inactive) | 0.929 | 1.05 | 0.293 | 0.881 | 0.183 | 0.543
14 | C=CCC(OC(C)=O)[C@@H]1[C@@H](N(Cc2cccc3ccccc23)C(=O)c2ccc(-c3ccccc3)cc2)c2cc(OCCCO)ccc2N1C(=O)Cc1ccc(OC)cc1 (stereo not given in full) | 0.283 | -0.0675 | 0.0188 | -1.08 (inactive) | 0.168 | 0.0341 | 0.23 | 0.431 | 0.0533 | 0.884
15 | C#CCN(CC=C(C)C)[C@H](CO)c1ccccc1 | -0.383 | -0.127 | -0.209 | -1.21 (inactive) | -0.0443 | 0.81 | 0.372 | 0.0894 | 0.352 | 0.942
16 | COCCOC(=O)N1C(=O)[C@@]2(c3cc(C#CC4=CCCCC4)ccc31)[C@H](c1ccc(O)cc1)N1[C@H](c3ccccc3)[C@H](c3ccccc3)OC(=O)[C@H]1[C@@H]2C(N)=O | 1.03 | -0.327 | -0.624 | -1.03 (inactive) | 1.17 | 1.12 | 0.584 | 1.16 | 0.639 | 0.155
17 | COc1ccc(NN2C(C(O)c3ccc([N+](=O)[O-])cc3)C=CC3C(=O)N(C4CCCCC4)C(=O)C32)cc1 (stereo not given) | 0.562 | 0.627 | 0.879 | 0.393 (inactive) | 0.355 | 0.909 | -0.188 | 0.73 | -0.281 | 0.921

Row | SMILES | composite z-score [1] | composite z-score [2] | composite z-score [3] | z-score [4] | composite z-score [5] | composite z-score [6] | composite z-score [7] | composite z-score [8] | composite z-score [9] | composite z-score [10]
18 | [N-]=[N+]=NCc1ccccc1[C@@H]1OC(c2ccc(OCCCO)cc2)=N[C@]1(Cc1ccccc1N=[N+]=[N-])C(=O)N1CCOCC1 | 0.814 | 1.22 | 1.35 | 0.783 (inactive) | 1.33 | 1.3 | 0.248 | 0.783 | 0.231 | 0.73
19 | COCCCN1C(=O)[C@@]2(Cc3ccccc31)c1ccccc1C(=O)N(Cc1ccccc1C(F)(F)F)[C@H]2c1ccc(CO)cc1 | 1.13 | -0.106 | -0.563 | 0.498 (inactive) | 0.94 | 0.561 | 0.12 | 0.919 | 0.756 | 0.915
20 | CCN(CC)c1ccc(N2CC=CC34O[C@@H]5/C=C\CCCOC(=O)C5[C@H]3C(=O)N(CCO)[C@@H]4C2=O)cc1 (stereo not given in full) | 1.1 | -0.221 | 0.63 | -0.375 (inactive) | -1.12 | -0.404 | -1.28 | -0.957 | -1.14 | 0.0809
21 | CC(C)C[C@@H]1NC(=O)[C@H]2C[C@@H](C(=O)NCCCCCCN)[C@@H](c3ccc(O)cc3)N2C1=O | 1.59 | 1.06 | 0.808 | 0.823 (inactive) | 0.23 | 0.247 | 0.106 | 0.69 | 0.731 | 1.23
22 | CCC(CC)C(O)C1C=CC2C(=O)N(C)C(=O)C2N1Nc1ccccc1 (stereo not given) | 0.695 | 0.332 | 0.9 | 0.464 (inactive) | 0.603 | 0.499 | 0.0611 | 0.698 | 0.371 | 0.867
23 | O=C1c2ccccc2[C@@]2(Cc3ccccc3N(CCN3CCOCC3)C2=O)[C@H](c2ccc(CO)cc2)N1Cc1ccccc1 | 0.878 | -0.0074 | 0.278 | -0.765 (inactive) | -0.667 | -1.23 | -1.17 | -0.267 | -0.391 | 0.819
24 | O=C1c2ccccc2[C@](Cc2ccccc2I)(C(=O)NC2CC2)[C@H](c2ccc(CO)cc2)N1Cc1ccccc1 | 0.701 | -0.145 | 0.693 | -0.0921 (inactive) | 0.409 | -0.0685 | -0.375 | -0.117 | -0.112 | 0.0183
25 | COc1ccc(C#Cc2ccc3c(c2)[C@]2(C(=O)N3)[C@H](c3ccccc3OCCO)N3[C@H](c4ccccc4)[C@H](c4ccccc4)OC(=O)[C@H]3[C@@H]2C(=O)O)cc1 | 1.26 | 0.734 | 0.142 | -2.14 (inactive) | 1.4 | 1.21 | 0.319 | 0.98 | 0.126 | 0.54
26 | C=C(CCCC)/C(=C/C[C@@H](OC(C)=O)c1ccccc1OCCO)c1cnc2ccccc2c1 | 0.561 | 0.149 | 0.12 | -0.397 (inactive) | 0.732 | 0.21 | -0.321 | 0.417 | -0.0491 | 1.33
27 | CCCC[C@H]1OB(O)C[C@H]2C1=C(COc1ccccc1)C[C@H]1C(=O)N(C)C(=O)[C@H]12 | -0.328 | 0.0763 | -0.442 | 0.377 (inactive) | 0.429 | -0.0785 | 0.447 | 0.43 | 0.439 | 0.741
28 | COc1ccc([Si](C)(C)[C@@H]2[C@@H](CCO)O[C@]3(C(=O)N(Cc4ccc(N5C(=O)COc6ccccc65)cc4)c4ccccc43)[C@H]2C)cc1 | 1.31 | 0.146 | 0.147 | -1.68 (inactive) | 0.808 | 0.522 | 0.334 | 0.469 | 0.129 | 0.678
29 | COC(=O)[C@@]1(Cc2ccccc2)[C@H]2c3cc(C(=O)N(C)C)n(CCSCCO)c3C[C@H]2CN1C(=O)c1ccccc1 | 0.751 | 0.692 | 0.829 | -1.48 (inactive) | 0.3 | -0.205 | -0.348 | -0.353 | -0.772 | 0.442
30 | COc1cc2c(cc1O)C(C1CC1)N(Cc1cc3c(cc1Br)OCO3)CC2 (stereo not given) | 0.802 | -0.197 | 0.655 | -0.39 (inactive) | -1.02 | -1.26 | -1.12 | -1.35 | -0.948 | -0.13
31 | COCCOC(=O)N1C(=O)[C@@]2(c3cc(C#CC4=CCCCC4)ccc31)[C@H](C(=O)Nc1nc3ccccc3s1)[C@H]1C(=O)O[C@H](c3ccccc3)[C@H](c3ccccc3)N1[C@@H]2c1ccc(OCCO)cc1 | 0.687 | -0.0057 | 0.235 | 0.000305 (inactive) | 0.945 | 1.21 | 0.36 | 0.908 | 0.495 | 0.91
32 | COCCOC(=O)N1C(=O)[C@@]2(c3cc(C#CC4=CCCCC4)ccc31)[C@H](C(N)=O)[C@H]1C(=O)O[C@H](c3ccccc3)[C@H](c3ccccc3)N1[C@@H]2c1ccc(OCCO)cc1 | 0.497 | -0.504 | -0.091 | 0.497 (inactive) | 1.31 | 1.1 | 0.0883 | 1.22 | 0.553 | 0.052
33 | CC1CC/C=C\[C@H]2OC34C=CCN(C(C)(C)C)C(=O)[C@H]3N(CCCCCCO)C(=O)[C@@H]4C2C(=O)O1 (stereo not given in full) | 2.05 | -0.0908 | 0.416 | -0.0517 (inactive) | 0.0444 | -0.615 | -0.777 | -0.568 | -0.957 | 1.13
